Most compounds without a hit are left out; they make up all but 3.1% or so of the library.
ALOX15B inhib: blocks human 15-lipoxygenase 2 activity. O15296. purified 15hLO-2, xylenol orange hydroperoxide absorbance. Potency, µM (series often up to 57.1 µM), actives largely listed as inhibitors. hit rate 0.56% among 110,000; also: nearly all actives have a fitted effect of over 60% in size
Target sequence (O15296 whole entry, looked up): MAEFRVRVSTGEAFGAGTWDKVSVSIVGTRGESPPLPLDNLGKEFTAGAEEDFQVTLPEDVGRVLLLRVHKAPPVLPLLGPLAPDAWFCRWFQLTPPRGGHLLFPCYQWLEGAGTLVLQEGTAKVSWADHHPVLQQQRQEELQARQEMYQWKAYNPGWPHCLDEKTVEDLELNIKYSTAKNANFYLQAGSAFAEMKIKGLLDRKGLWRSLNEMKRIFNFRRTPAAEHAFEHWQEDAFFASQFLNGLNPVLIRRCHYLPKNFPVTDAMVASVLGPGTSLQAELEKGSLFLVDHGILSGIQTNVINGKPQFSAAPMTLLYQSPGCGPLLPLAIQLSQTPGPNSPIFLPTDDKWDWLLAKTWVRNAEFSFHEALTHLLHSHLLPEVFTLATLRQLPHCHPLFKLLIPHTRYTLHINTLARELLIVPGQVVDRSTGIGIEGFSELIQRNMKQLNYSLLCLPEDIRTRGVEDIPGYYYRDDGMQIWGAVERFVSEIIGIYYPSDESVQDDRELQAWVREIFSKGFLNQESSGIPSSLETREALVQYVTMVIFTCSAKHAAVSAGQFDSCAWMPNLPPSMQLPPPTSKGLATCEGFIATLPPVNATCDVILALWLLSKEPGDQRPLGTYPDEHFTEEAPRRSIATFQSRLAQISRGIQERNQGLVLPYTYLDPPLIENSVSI
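Screening format was qHTS against 50 nM purified 15hLO-2 in Hepes pH 7.5 with detergent. Activity follows hydroperoxide formation from 45 uM arachidonic acid, measured as 573:405 nm absorbance ratio of the ferric-xylenol orange complex.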
PNC assembly inh: perinucleolar compartment assembly inhibition | PC3M PTB-GFP, PNC prevalence imaging, 16 h; active compounds read low | activity change (PNC), negative = inhibition, % at 10 µM | hit rate 3.1% among 140,000;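 active = readout at or below -70, meaning at least 70% loss of cells showing the perinucleolar compartment, a nuclear body marking cancer cells; inconclusive = readout between -30 and a set limit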
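Compounds are pinned in duplicate onto adhered PC3M cells stably expressing GFP-tagged PTB and incubated 16 h at 37 C. Cells are then fixed, nuclei stained with Hoechst, and PNC-positive cells counted.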
ALOX12 inhib: blocks human 12-lipoxygenase activity. purified 12-hLO, xylenol orange hydroperoxide absorbance. Potency, µM (titrated, usually from 57.1 µM), most hits filed as inhibitors. hit rate 0.12% among 150,000. AID 1452; also: nearly all actives have a fitted effect of over 55% in size
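Hydroperoxide formation by human 12-lipoxygenase from 40 uM arachidonic acid was followed colorimetrically via ferric-xylenol orange complex, using the 573/405 nm absorbance ratio. Enzyme concentration was 150 nM, with 30 min reaction at room temperature.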
Large screens that a line does not name were inactive. Unless noted, calls follow the shape of the dose curve; as a rule, active = well fitted curve in the direction sought with a large enough effect; inconclusive = small, poorly fitted or top-dose-only effect, or another doubt; inactive = no such curve, though single readings can be large; an effect the other way counts as inactive or inconclusive.

O=C(CN(C1CCCCC1)S(=O)(=O)c1ccc(F)cc1)NCc1ccncc1	none
CS(=O)(=O)N(CC(=O)NCc1ccccc1)C1CCCCC1	PNC assembly inh inconclusive (no result: ALOX15B inhib)
N#CC[N+]1(Cc2ccccn2)CCCC1	none (no result: PNC assembly inh)
C=C(CC1([C@@H](NP(=O)(c2ccccc2)c2ccccc2)[C@H]2C[C@@H]2CCN(C(=O)OCC)S(=O)(=O)c2ccc(C)cc2)CC1)c1ccccc1	none (no result: PNC assembly inh)
Cc1ccccc1OCC(O)CO (centres undefined)	none (no result: PNC assembly inh)
CCCOC(=O)c1ccc(Oc2c(-c3ccc(OCC)cc3O)n[nH]c2C)cc1	PNC assembly inh inconclusive, ALOX12 inhib inconclusive
CCNc1ccccc1	none (no result: PNC assembly inh)
CCCCC[C@H](CC(=O)NO)C(=O)N[C@@H](C(=O)N1CCC[C@H]1CO)C(C)C	none (no result: PNC assembly inh)
O=C(O)c1ccccc1C(=O)Nc1ccc(-c2csc(-c3ccccc3)n2)cc1	PNC assembly inh -98 (no result: ALOX15B inhib)
N#Cc1c(/N=C/c2cccs2)sc2c1CCCCC2	PNC assembly inh inconclusive
CN(C)c1ccc(N=NS(=O)(=O)O)cc1	none (no result: PNC assembly inh)
CC(=O)N1CC=CC1(CC(C)C)C(=O)NCc1ccc(C)o1 (centres undefined)	none (no result: PNC assembly inh)
COc1ccc(S(=O)(=O)/N=C2/C=CC(=O)C(C)=C2C)cc1	ALOX15B inhib 12.6µM
O=C(Nc1ccc(-c2csc(-c3ccccc3)n2)cc1)c1ccccc1Cl	none
CCn1c(O)c(N=NC(=O)CNC(=O)c2ccco2)c2ccccc21	none (no result: ALOX15B inhib)
CCOc1ccc(NC(=NCc2ccc3c(c2)OCO3)SC2CC(=O)N(c3ccc(C(=O)O)cc3)C2=O)cc1 (centres undefined)	none (no result: ALOX15B inhib)
CCOc1ccc(NC(=NCc2ccc3c(c2)OCO3)SC2CC(=O)N(c3ccccc3)C2=O)cc1 (centres undefined)	PNC assembly inh -100.0 (no result: ALOX15B inhib)
COc1ccccc1NC(=O)CSc1nnnn1Cc1ccccc1	PNC assembly inh inconclusive
Nc1cc(-c2ccccc2)ccc1O	ALOX15B inhib 12.6µM, ALOX12 inhib inconclusive
CC(C)c1ccc(NC(=O)c2cc(S(=O)(=O)NCC3COc4ccccc4O3)ccc2F)cc1 (centres undefined)	PNC assembly inh -113.4 (no result: ALOX15B inhib)
CC1=C(/C=C/C(C)=C/C=C/C(C)=C/C=O)C(C)(C)CCC1	none (no result: PNC assembly inh)
NC(=O)C1CCN(Cc2nc3ccccc3c(=O)[nH]2)CC1	PNC assembly inh inconclusive
COc1ccc2[nH]cc(CCNc3ccnc(-c4cccc(NS(C)(=O)=O)c4)n3)c2c1	none (no result: PNC assembly inh)
CN1CC=C2C(C#N)=C(N)C(C#N)(C#N)C(Cc3ccccc3)C2C1 (centres undefined)	PNC assembly inh -119
O=C(O)CN(c1ccccc1)C1SC(=O)NC1=O (centres undefined)	none
Cc1noc(C)c1-c1nccc(N(C)C)n1	none (no result: PNC assembly inh, ALOX12 inhib)
O=C(COC(=O)c1n[nH]c2ccccc12)NC(=O)NC1CCCCC1	PNC assembly inh -127
CCC(=O)NC(c1ccccc1OC)c1ccc2cccnc2c1O (centres undefined)	PNC assembly inh -100.0 (no result: ALOX15B inhib)
CN1CCc2cc3c(cc2[C@@H]1[C@@H]1C(=O)Oc2c1ccc1c2OCO1)OCO3	none (no result: PNC assembly inh)
C=CCSC1=N/C(=C\c2cc(OCC)c(OC(C)=O)c([N+](=O)[O-])c2)C(=O)S1	PNC assembly inh -116 (no result: ALOX15B inhib)
O=C(/C=C/c1ccccc1)N1CCC(Cc2ccccc2)CC1	none
CC(=O)Nc1ccc(S(=O)(=O)NCc2ccc(C)cc2)cc1	PNC assembly inh -110
Cc1ccc(CC(=O)NCc2ccc3c(c2)OCO3)cc1	none
O=C(Nc1ccccc1N1CCCC1)c1cccnc1	none (no result: ALOX15B inhib)
COc1cccc(Oc2cn[nH]c2-c2ccc(O)cc2O)c1	PNC assembly inh -86
COC(=O)[C@@H]1C[C@H]1[C@@H](NC(=O)c1cc(C)nn1C)c1ccccc1	none (no result: PNC assembly inh)
COc1ncc2nc(C)c(=O)n(C3CC3)c2n1	none (no result: PNC assembly inh, ALOX12 inhib)
COCCOC(=O)c1c(C)oc2ccc(OC(=O)c3cccs3)cc12	PNC assembly inh -139.2
O=C(COC(=O)C1(c2ccccc2F)CCCC1)N1CCc2ccccc21	none (no result: ALOX15B inhib)
